According to PubChem BioAssay (NCATS):
Inconclusive results are not listed. Activity calls are given as the source filed them. Calls come from the whole dose curve; as a rule, active = well fitted inhibition curve with a large enough effect; inconclusive = small, poorly fitted or top-dose-only effect; inactive = no such curve, though single readings can be large or run the other way.

test: BET inhibitor-based combinations targeting novel dependencies in MECOM-rearranged (r) AML: MV-4-11 cell line (AID 2202233); details: MV-4-11 AML viability, CellTiter-Glo luminescence, 48 h; series mostly up to 46 µM; note: nearly all actives have a fitted effect of over 45% in size
Procedure, shortened: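 Each compound is tested in an 11-point concentration series against 500 seeded cells/well for 48 hr. The luminescent viability signal is normalized to DMSO and blank wells, then reduced to AUC and a cell-line-centred Z-AUC.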
Potency is the fitted concentration of half-maximal effect.

Row | SMILES | Potency
1 | Cc1[nH]nc2ccc(-c3cncc(OC[C@@H](N)Cc4ccccc4)c3)cc12 | 0.132 µM (active)
2 | O=C(NC(Cc1cc(=O)[nH]c2ccccc12)C(=O)O)c1ccc(Cl)cc1 (stereo not drawn) | inactive
3 | CO[C@@H]1[C@H](N(C)C(=O)c2ccccc2)C[C@H]2O[C@]1(C)n1c3ccccc3c3c4c(c5c6ccccc6n2c5c31)C(=O)NC4 | 0.0934 µM (active)
4 | O=C(Nc1c(Cl)cncc1Cl)c1ccc(OC(F)F)c(OCC2CC2)c1 | inactive
5 | COC(=O)Nc1ccc(-c2nc(N3CCOCC3)c3cnn(C4CCN(C(=O)OC)CC4)c3n2)cc1 | 1.18 µM (active)
6 | NC(=NCCCCCCN=C(N)N=C(N)Nc1ccc(Cl)cc1)N=C(N)Nc1ccc(Cl)cc1 | 20.9 µM (active)
7 | CC(=O)OC[C@@H]1O[C@@H](n2ccc(=O)[nH]c2=O)[C@H](OC(C)=O)[C@H]1OC(C)=O | inactive
8 | Cc1cc([C@@H](C)Nc2ccccc2C(=O)O)c2nc(N3CCOCC3)cc(=O)n2c1 | 6.61 µM (active)
9 | C[C@@H]1C(=O)O[C@H]2CC34[C@H]5C[C@@H](C(C)(C)C)C36[C@H](OC(=O)[C@@H]6O)O[C@@]4(C(=O)O5)[C@]21O (stereo partly drawn) | inactive
10 | CC(C)(C)c1cc(C(C)(C)C)c(NC(=O)c2c[nH]c3ccccc3c2=O)cc1O | 23.5 µM (active)
11 | CSc1cccc(Nc2ncc3cc(-c4c(Cl)cccc4Cl)c(=O)n(C)c3n2)c1 | 1.86 µM (active)
12 | CO[C@@H](C(=O)N1Cc2[nH]nc(NC(=O)c3ccc(N4CCN(C)CC4)cc3)c2C1)c1ccccc1 | 0.148 µM (active)
13 | CC[C@H](NC(C)C)[C@H](O)c1ccc(O)c2[nH]c(=O)ccc12 | inactive
